Where “and” joins values, the source holds several entries; their conditions need not be identical. Equal entries are not always repeated.
test system: Plasmodium falciparum; experiment: GSK_TCMDC: Inhibition of Plasmodium falciparum 3D7 in whole red blood cells, using parasite LDH activity as an index of growth. Test compounds present at 2uM; format: functional

SMILES	Inhibition
CCN1C(=O)C(=NN=C(S)N2CCCC2)c2ccccc21	91%
COc1cccc(Cn2ccc3c4c(N)nc(N)nc4ccc32)c1	99%
Cl.Nc1nc(N)c2c3c(ccc2n1)NCCC3	97%
O=c1c2ccc(Sc3ccccn3)cc2n(-c2ccccc2)c2cc(Sc3ccccn3)ccc12	89%
COc1ccc2c(c1CNCCCCCCNCc1c(OC)ccc3c1CCCC3)CCCC2	94%
CCOc1cc2ncnc(Nc3ccc(OCc4c(Cl)cccc4Cl)c(OC)c3)c2cc1OCC.Cl	89%
C=CCOc1ccc(Cc2cnc(N)nc2N)cc1CCC	93%
CCC(C(C)C)n1ccc2c3c(N)nc(N)nc3ccc21 (stereo not given)	95%
Cl.N=C(N)c1ccc2[nH]c(-c3cc4cc(C(=N)N)ccc4o3)cc2c1	94%
Cc1cccc(Cn2ccc3c4c(N)nc(N)nc4ccc32)c1	95%
CCc1cccc(-c2cc(N)n(C)c3nc(N)nc(=O)c2-3)c1	85%
Nc1nc(N)c2c(Sc3ccc(F)cc3)cccc2n1	88%
CC(=O)Oc1c(Br)c(C)nc(C)c1-c1ccc(Oc2ccc(OC(F)(F)F)cc2)cc1	98%
CCC(=C(CC)c1ccc(O)c(CNC2CCCCC2)c1)c1ccc(O)c(CNC2CCCCC2)c1.Cl	100%
CN(Cc1cnc2nc(N)nc(N)c2n1)c1ccc(C(=O)N[C@H](CCC(=O)OC(C)(C)C)C(=O)N[C@@H](CCC(=O)OC(C)(C)C)C(=O)OC(C)(C)C)cc1	85%
Cl.O[C@@H](c1cc(C(F)(F)F)nc2c(C(F)(F)F)cccc12)[C@H]1CCCCN1	96% and 99%
Cc1cc(O)c(-c2ccc(OCc3ccc(Cl)cc3)cc2)c(C)n1	93%
CC(C)Cn1ccc2c3c(N)nc(N)nc3ccc21	96%
CCN(CC)c1ccc2nc(N)nc(N)c2c1.Cl	93%
Cc1nc(C)c(-c2ccc(Oc3ccc(OC(F)(F)F)cc3)cc2)c(OC(=O)c2ccccc2)c1Cl	97%

SMILES	Inhibition
Cl.c1ccc2c(NCCOCCNc3c4ccccc4nc4ccccc34)c3ccccc3nc2c1	94%
CC1CCNc2ccc(Cc3cnc(N)nc3N)cc21.Cl (stereo not given)	82%
CC1CCN(Cc2c(O)ccc3c(CN4CCC(C)CC4)c(O)ccc23)CC1.Cl	100%
COc1ccccc1-c1nc2c(ccc3nc(N)nc(N)c32)[nH]1	100%
CN(C)S(=O)(=O)n1ccc2c3c(N)nc(N)nc3ccc21	94%
Cc1nc(C)c(-c2ccc(-c3ccc(F)cc3)cc2)c(O)c1Cl	96%
Nc1nc(N)c2c(Oc3cccc(Cl)c3)cccc2n1	97%
Cc1nc(C)c(-c2ccc(Cl)cc2)c(O)c1I	93%
COc1ccc(OC)c(CC2c3ccc(Br)c(O)c3CCN2C)c1.Cl (stereo not given)	98%
Cc1[nH]c(C)c(-c2ccc(Oc3ccc(C(F)(F)F)cc3)cc2)c(=O)c1Br	97%
CCOc1cc(Cc2cnc(N)nc2N)ccc1OC.Cl	88%
CC/N=C(/NCCCCCCN/C(=N/CC)NCc1ccccc1)NCc1ccccc1.I	96%
CC(C)(C)c1ccc(-c2nc3c(ccc4nc(N)nc(N)c43)[nH]2)cc1.Cl	100%
CCN(CC)CCNc1cc(C)nc(NC(=N)Nc2ccc(Cl)cc2)n1.Cl	100%
COc1cc(Cc2cnc(N)nc2N)cc(OCCCS(=O)(=O)O)c1OC	88%
CC(=NNC(S)=NCCc1ccccn1)c1ccccn1	100%
Cc1[nH]c(C)c(-c2ccc(Oc3ccccc3)cc2)c(=O)c1Br	96%
Cc1nc(C)c(-c2ccc(Oc3ccc(OC(F)(F)F)cc3)cc2)c(OC(=O)c2ccc(CN(C)C)cc2)c1Cl	98%
O=C(NCCCCN1CCN(c2nsc3ccccc23)CC1)c1ccccc1C(=O)NCCCCN1CCN(c2nsc3ccccc23)CC1	100%
CCCCCCn1ccc2c3c(N)nc(N)nc3ccc21	99%

Reference: ChEMBL document CHEMBL1157539, “Thousands of chemical starting points for antimalarial lead identification” (Nature, 2010)
